# Experimental data published in PubChem BioAssay (NCI).
# Compounds without any hit were thinned out: in the full panel of roughly 83,000, 20% have a hit.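 Results are percent growth after 48 hours of single-concentration exposure. 100 means growth as in untreated cells, lower positive values show inhibition; negative values down to -100 show cell death.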 Values without a mark were called inactive. Activity calls are given as the source filed them. The calls were made as follows: active = growth percent below 10; inactive = the rest.
# What was measured:
# Assay in all cases: NCI-60 one-dose screen, 48 h (100 = growth as untreated, 0 = no growth, -100 = all killed)
# Details in all cases: 10 µM unless noted
# [1] = tested on: NCI-H23 lung
# [2] = tested on: NCI-H226 lung
# [3] = tested on: NCI-H322M lung
# [4] = tested on: HOP-62 NSCLC
# [5] = tested on: NCI-H460 lung
# [6] = tested on: HOP-92 NSCLC
# [7] = tested on: NCI-H522 lung
# [8] = tested on: A549/ATCC NSCLC
# [9] = tested on: 786-0 renal
# [10] = tested on: COLO 205 colon
# [11] = tested on: DU-145 prostate
# [12] = tested on: K-562 leukemia
# [13] = tested on: MALME-3M melanoma
# [14] = tested on: MDA-MB-231 breast
# [15] = tested on: RXF 393 renal
# [16] = tested on: SF-268 CNS
# [17] = tested on: SF-295 CNS
# [18] = tested on: SF-539 CNS
# [19] = tested on: UACC-257 melanoma
# [20] = tested on: M14 melanoma
SMILES,growth [1],growth [2],growth [3],growth [4],growth [5],growth [6],growth [7],growth [8],growth [9],growth [10],growth [11],growth [12],growth [13],growth [14],growth [15],growth [16],growth [17],growth [18],growth [19],growth [20]
CC1(C)C2CC1C1(/C=N\Nc3ccccc3)C(C2)C(C#N)(C#N)C1(C#N)C#N (stereo not given),85.1%,86.8%,80.4%,86.1%,99%,80.9%,77.8%,93.4%,100%,115%,101%,84.9%,97.7%,75.8%,103%,86.3%,104%,107%,98.9%,83.6%
C#Cc1cccc(NC(=O)Nc2ccccc2NC(=O)CCl)c1,-52.2% [8.25 µM] (active),-56.2% [8.25 µM] (active),91% [8.25 µM],-34.8% [8.25 µM] (active),-24.4% [8.25 µM] (active),-30.6% [8.25 µM] (active),-58.6% [8.25 µM] (active),10% [8.25 µM],-63.2% [8.25 µM] (active),-49.3% [8.25 µM] (active),6.7% [8.25 µM] (active),9.69% [8.25 µM] (active),-19.1% [8.25 µM] (active),-71.7% [8.25 µM] (active),-81.1% [8.25 µM] (active),-17.4% [8.25 µM] (active),38.7% [8.25 µM],-70.8% [8.25 µM] (active),-12.6% [8.25 µM] (active),-22.2% [8.25 µM] (active)
CNCCCNc1nc2ccccc2c2c(=O)c3cc(F)ccc3sc12,70.1%,81.7%,55.9%,47.9%,-52.9% (active),28.9%,24.8%,37.9%,61.5%,-47.8% (active),2.57% (active),-38.7% (active),84.2%,-53.7% (active),45.6%,51.5%,81.5%,1.04% (active),91.6%,-53.2% (active)
COc1cc2cc(Oc3ccc(NC(=O)Nc4ccc(F)c(C(F)(F)F)c4)cc3)c(C)nc2cc1OCCN1CCOCC1,0.421% (active),36.6%,60.7%,24.4%,7.19% (active),-12.9% (active),13.6%,12.7%,35%,-6.62% (active),23.3%,9.96% (active),22.7%,39.6%,40.3%,32.1%,0.809% (active),45.1%,12%,16.7%
COc1nc2ccc(C)cc2cc1-c1nc2c(cnn2-c2ccc(Br)cc2)c(=O)[nH]1,44.9%,57.5%,72.7%,45.5%,27.1%,51.6%,3.48% (active),57.7%,41.5%,74.2%,53.4%,16%,73%,76.1%,15.9%,49.6%,26.7%,12.1%,47.4%,27.7%
CCOc1c(B(O)O)cccc1-c1nc2ccc3[nH]ncc3c2c2c1CCCC2,60.1%,54.3%,109%,48.3%,42.1%,33.5%,55.2%,64.5%,47.7%,48.6%,66.9%,63.4%,101%,33.9%,-5.22% (active),58.6%,59.3%,18.6%,135%,120%
CCCCCCNC(=O)Oc1ccc(/C(=C(\C)c2ccc(OC)cc2)c2ccc(OCCN3CCCCC3)cc2)cc1,64.6%,95.6%,90.3%,72%,52.7%,67.6%,72.7%,61.7%,41.7%,16.3%,79.7%,6.45% (active),34.8%,73.6%,47.2%,71.8%,33.3%,27.1%,-1.88% (active),-37% (active)
Cc1cc2nc3ccc(N=Nc4ccc(N(C)C)cc4)cc3n(-c3ccccc3)c-2cc1=N,-45.8% (active),-81.3% (active),-96.6% (active),-55.9% (active),-58.1% (active),-70.3% (active),-73.8% (active),-75.4% (active),-61.9% (active),-86.8% (active),-98.2% (active),17.9%,-92.7% (active),-27.9% (active),-87.8% (active),-78.1% (active),-89.4% (active),-89.4% (active),-95.7% (active),-78.4% (active)
CC1CN(C2CCCCC2)C(=S)N(c2ccccc2)C1=O (stereo not given),100%,115%,107%,93.7%,107%,92.8%,116%,102%,92.2%,127%,115%,117%,119%,115%,123%,102%,103%,103%,109%,108%
COc1cc(/C=N/NC(=O)c2ccc(C)nc2)cc(OC)c1OC,102%,85.1%,90.5%,105%,103%,90.5%,91.7%,90.9%,34%,108%,114%,52.2%,97.3%,107%,90%,104%,97.4%,97.6%,74.3%,108%
COc1ccc(/C=N/Nc2cc(=O)[nH]c3ccc(C)cc23)cc1,70%,81.5%,86.8%,86.3%,103%,88%,75.2%,91.3%,105%,106%,105%,79.5%,114%,126%,95.4%,115%,96.2%,101%,105%,86.3%
COc1cc2cc(Oc3ccc(NC(=O)Nc4cc(C(F)(F)F)cc(C(F)(F)F)c4)cc3)c(C)nc2cc1OCCN1CCOCC1,7.96% (active),40.2%,49.5%,28.8%,9.99% (active),-14.2% (active),15%,11.8%,30.9%,-22.9% (active),24.9%,6.68% (active),28.1%,1.49% (active),26%,27.8%,7.59% (active),38.5%,7.28% (active),17.6%
O=C(N/N=C/[C@@H](O)[C@H](O)[C@H](O)CO)c1ccc(NC(=O)c2cccnc2)cc1,107%,99.9%,104%,102%,108%,103%,99.3%,101%,106%,107%,112%,103%,110%,102%,109%,98.5%,101%,103%,100%,106%
COc1cccc(-c2nn(-c3ccccc3)cc2-c2ccnc(N3CCOCC3)c2)c1,82.4%,93.9%,98.7%,96.2%,91.3%,66.3%,71.4%,86.8%,99%,98.5%,99.5%,73.6%,90.7%,85.1%,97.8%,88.8%,82.8%,97.9%,111%,100%
O=C(Nc1ccc(OS(=O)(=O)c2ccc(F)cc2)cc1)c1ccc(Cl)cc1,94%,99.5%,92.6%,101%,101%,101%,83.6%,94.1%,104%,114%,107%,81.1%,96.9%,104%,109%,101%,105%,108%,100%,98%
